Experiment [1] in a line: qHTS assay to identify small molecule antagonists of the retinoid acid receptor (RAR) signaling pathway - cell viability counter screen (AID 1159551). Also: nearly all actives have a fitted effect of over 35% in size. The following applies: C3RL4 cells viability, ATP luminescence (CellTiter-Glo), 6 h; series mostly up to 92.4 µM. A digest of the protocol: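 ATP-based viability, C3RL4 cells, 6 h at 37 C with 1 uM final retinol co-added after compound; luminescence read 30 min post CellTiter-Glo, RT.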
On the technique in general: Quantitative high-throughput screening tests each substance at several concentrations.

The nature of experiment [2]: qHTS assay to identify small molecule antagonists of the retinoic acid receptor (RAR) signaling pathway (AID 1159552; also: nearly all actives have a fitted effect of over 50% in size). The following applies: C3RL4 RARE luciferase reporter, retinol-stimulated, 6 h; series mostly up to 92.4 µM. A digest of the protocol:
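Cells of the C3RL4 line were seeded, incubated overnight, then dosed with compounds in DMSO followed immediately by retinol (1 uM final). Six hours later luciferase detection reagent went in; signal was measured after 30 min at RT.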

Experiment [3] can be described thus: qHTS assay to identify small molecule agonists of the retinoic acid receptor (RAR) signaling pathway (AID 1159553). The following applies: C3RL4 RARE luciferase reporter, agonist, 6 h; series mostly up to 73.3 µM. A digest of the protocol:
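Quantitative high-throughput format: the Tox21 10K library was tested on C3RL4 RARE-luciferase cells for 6 hr at 37 C and 5% CO2, with luminescence measured after a 30 min room-temperature reagent step.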

Experiment [4] in a line: qHTS assay to identify small molecule antagonists of the estrogen related receptor (ERR) signaling pathway from Tox21 library - cell viability counter screen (AID 1224834). Also: nearly all actives have a fitted effect of over 30% in size. The note with it: ERR reporter cells viability, CellTiter-Fluor, 17.5 h; series mostly up to 92.4 µM. In a few lines:
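Compounds in DMSO were pinned onto ERR cells that had been incubated for 6 h, and the plates were held at 37 C for 17.5 h. CellTiter-Fluor reagent was then added and fluorescence was measured after 30 min.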

The target in experiment [5] is Luciferin 4-monooxygenase (Photinus pyralis) (UniProt P08659). Nature of the experiment: qHTS assay to identify small molecule inhibitors of firefly luciferase (AID 1224835). Also: nearly all actives have a fitted effect of over 25% in size. The note with it: purified P. pyralis luciferase, luminescence inhibition; series mostly up to 115 µM. In a few lines:
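Inhibition of purified Photinus luciferase is measured by luminescence. Substrate levels (D-luciferin, ATP) sit at their KM values. Each compound is tested in a concentration series.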

A short description of experiment [6]: qHTS assay to identify small molecule agonists of the constitutive androstane receptor (CAR) signaling pathway - cell viability counter screen (AID 1224836). Also: nearly all actives have a fitted effect of over 45% in size. The note with it: HepG2-CYP2B6-hCAR viability, CellTiter-Fluor, 23 h, PK11195 added to every well; series mostly up to 92.4 µM. In a few lines: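 HepG2-CYP2B6-hCAR, 2500 cells/well, 4 h pre-incubation; cpd 15 conc + PK11195 0.75 uM final; 23 h, 37 C/5% CO2; CellTiter-Fluor, fluorescence.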

Experiment [7] is described as follows: qHTS assay to identify small molecule antagonists of the estrogen related receptor signaling pathway with the pleiotropic PPARgamma coactivator (PGC) from Tox21 10K library - cell viability counter screen (AID 1224840; active = well fitted cell-killing curve with a large enough effect in the repeat runs, not every such curve was filed as active; also: nearly all actives have a fitted effect of over 40% in size). The following applies: PGC/ERR reporter cells viability, CellTiter-Fluor, 17.5 h; series mostly up to 92.4 µM. In a few lines:
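Cell viability is measured by CellTiter-Fluor fluorescence in PGC/ERR cells that receive compounds after a 6-hour attachment period and are then incubated 17.5 hours at 37 C.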

In experiment [8] the target is Thyrotropin receptor (Homo sapiens) (UniProt P16473). The experiment can be described thus: qHTS assay to identify small molecule agonists of the thyroid stimulating hormone receptor (TSHR) signaling pathway (AID 1224843; calls by dose curve; also: nearly all actives have a fitted effect of over 45% in size; also: potency is read from the fitted curve at half-maximal effect). The note with it: TSHR-HEK293 cells, cAMP HTRF, agonist mode, 30 min; series mostly up to 92.4 µM. In a few lines:
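A cell-based cAMP HTRF format was run in TSHR-transfected HEK293 cells, 800 per well. Treatment: 30 min, room temperature. Detection: 1 h with labelled cAMP and anti-cAMP cryptate. Concentration-response over 15 points, three replicates.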

A short description of experiment [9]: qHTS assay to identify small molecule agonists of the hypoxia (HIF-1) signaling pathway - cell viability counter screen (AID 1224844; calls by dose curve; also: nearly all actives have a fitted effect of over 50% in size). The following applies: HRE-bla ME-180 viability, CellTiter-Glo luminescence, 17 h; series mostly up to 76.8 µM. In a few lines: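 Viability counter screen: HRE-bla ME-180 cells plated 5 hrs before compound addition, treated 17 hrs at 37C and 5% CO2, then CellTiter-Glo added after the FRET reporter read; luminescence after 30 min.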

The nature of experiment [10]: qHTS assay to identify small molecule agonists of H2AX (AID 1224845; active = well fitted activation curve with a large enough effect in the signal ratio in the repeat runs, not every such curve was filed as active; the % refers to the signal ratio). The following applies: CHO-K1 phospho-H2AX Ser139 HTRF, 3 h; series mostly up to 154 µM. A digest of the protocol: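 Phospho-H2AX Ser139 measured by HTRF (ex 320 nm; em 665 and 620 nm) after 24 hr antibody incubation. Compounds, 15 concentrations, 0.76% DMSO, were applied to CHO-K1 cells for 3hr at 37C before lysis.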

Experiment [11] can be described thus: qHTS assay to identify small molecule agonists of the hypoxia (HIF-1) signaling pathway (AID 1224846; active = well fitted activation curve with a large enough effect in the signal ratio in the repeat runs, not every such curve was filed as active; the % refers to the signal ratio). The following applies: HRE-bla ME-180 cells, beta-lactamase ratio, 17 h; series mostly up to 76.8 µM. A digest of the protocol: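 Agonist mode reporter screen. ME-180 cells stably expressing bla under HRE control received test compounds in DMSO for 17 hrs (37C, 5% CO2), and beta-lactamase activity was then detected with the CCF4-AM FRET substrate.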

Experiment [12] can be described thus: qHTS assay to identify small molecule agonists of H2AX - cell viability counter screen (AID 1224847; calls by dose curve;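 also: wild-type CHO-K1 cells; top concentration of the series differs between compounds; nearly all actives have a fitted effect of over 30% in size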). The following applies: CHO-K1 viability, CellTiter-Glo luminescence, 3 h; series mostly up to 154 µM. In a few lines:
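Cells plated first: CHO-K1, 1000 per well in 10% FBS medium, incubated overnight at 37C. Then 15-point compound titration added (final DMSO 0.76%) for 3 hr. Finally CellTiter-Glo added and luminescence read.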

A short description of experiment [13]: qHTS RealTime-Glo MT Cell Viability Assay in HepG2 cells - 24 hour (AID 1224867). Also: nearly all actives have a fitted effect of over 50% in size. The following applies: RealTime-Glo luminescence; series mostly up to 76.8 µM. In a few lines:
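qHTS, HepG2, 600 cells/well, RealTime-Glo (NanoLuc + prosubstrate) added with cells; 5 h preincubation; DMSO compound addition; 37 C; luminescence at 0/8/16/24/32/40 h.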

For experiment [14], the target named is Nuclear receptor subfamily 1 group I member 3 (Homo sapiens) (UniProt Q14994). The experiment can be described thus: qHTS assay to identify small molecule antagonists of the constitutive androstane receptor (CAR) signaling pathway (AID 1224838).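 Also: HepG2 cells stably expressing hCAR with CYP2B6 luciferase reporter stimulated by CITCO; nearly all actives have a fitted effect of over 40% in size.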 The following applies: HepG2-CYP2B6-hCAR luciferase, CITCO-stimulated, 24 h; series mostly up to 92.4 µM. A digest of the protocol:
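Luminescence from a CYP2B6-2.2kb promoter reporter in hCAR-expressing HepG2 cells reflects CAR signaling. Cells received compounds at 15 concentrations and 50 nM CITCO (final), then incubated 24 h at 37 C/5% CO2.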

Experiment [15] shares this target. Nature of the experiment: qHTS assay to identify small molecule agonists of the constitutive androstane receptor (CAR) signaling pathway (AID 1224839).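 Also: HepG2 cells stably carrying human CAR and a CYP2B6 luciferase reporter; nearly all actives have a fitted effect of over 15% in size.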 The note with it: HepG2 hCAR CYP2B6-luciferase, agonist mode, 24 h; series mostly up to 92.4 µM. In a few lines: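 HepG2-CYP2B6-hCAR cells, 2500/well, 4 h pre-incubation; compounds 15 conc.; PK11195 0.75 uM final; 24 h, 37 C/5% CO2; ONE-Glo luciferase read.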

Experiment [16] is described as follows: qHTS assay to identify small molecule antagonists of the constitutive androstane receptor (CAR) signaling pathway - cell viability counter screen (AID 1224837). Also: nearly all actives have a fitted effect of over 45% in size. The following applies: HepG2-CYP2B6-hCAR viability, CellTiter-Fluor, 23 h, co-treated with 50 nM CITCO; series mostly up to 92.4 µM. In a few lines:
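Cells are seeded, rested 4 hr at 37 C/5% CO2, dosed with compound (15-point series) and 50 nM CITCO, incubated a further 23 hr, and then CellTiter-Fluor reagent is added before fluorescence is read. The line is HepG2 with stable hCAR and CYP2B6-2.2kb.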

Results filed as inconclusive are left out. A number with no mark means an inactive call. Calls of active or inactive are those of the source. Unless noted, calls follow the shape of the dose curve; as a rule, active = well fitted curve in the direction sought with a large enough effect in the repeat runs; inconclusive = weak or mixed curves; inactive = no such curve, though single readings can be large; an effect the other way counts as inactive or inconclusive.
% is scaled to controls: 0 for no effect and ±100 for the full control effect.

Sequence of Thyrotropin receptor (Homo sapiens) (P16473 whole entry, looked up): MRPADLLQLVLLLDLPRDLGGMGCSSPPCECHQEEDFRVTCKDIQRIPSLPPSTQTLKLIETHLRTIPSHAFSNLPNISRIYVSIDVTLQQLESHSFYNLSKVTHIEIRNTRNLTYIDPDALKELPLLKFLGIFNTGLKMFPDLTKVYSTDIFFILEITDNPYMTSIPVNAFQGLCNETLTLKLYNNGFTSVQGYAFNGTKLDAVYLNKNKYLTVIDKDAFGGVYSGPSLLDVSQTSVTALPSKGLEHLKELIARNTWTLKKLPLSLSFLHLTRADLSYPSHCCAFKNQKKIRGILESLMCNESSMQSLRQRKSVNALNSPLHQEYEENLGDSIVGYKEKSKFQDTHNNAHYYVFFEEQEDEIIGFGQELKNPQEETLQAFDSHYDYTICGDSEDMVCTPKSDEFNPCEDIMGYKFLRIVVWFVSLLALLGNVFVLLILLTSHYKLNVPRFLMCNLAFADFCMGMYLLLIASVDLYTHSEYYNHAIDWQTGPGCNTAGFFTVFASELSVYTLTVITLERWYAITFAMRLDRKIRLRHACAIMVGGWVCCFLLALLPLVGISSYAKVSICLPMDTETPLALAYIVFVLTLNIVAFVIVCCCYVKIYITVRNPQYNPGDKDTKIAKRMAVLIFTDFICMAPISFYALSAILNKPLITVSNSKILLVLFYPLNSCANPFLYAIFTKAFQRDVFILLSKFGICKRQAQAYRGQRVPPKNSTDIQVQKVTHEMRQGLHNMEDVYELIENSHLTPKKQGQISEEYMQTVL
Sequence of Luciferin 4-monooxygenase (Photinus pyralis) (P08659 whole entry, looked up): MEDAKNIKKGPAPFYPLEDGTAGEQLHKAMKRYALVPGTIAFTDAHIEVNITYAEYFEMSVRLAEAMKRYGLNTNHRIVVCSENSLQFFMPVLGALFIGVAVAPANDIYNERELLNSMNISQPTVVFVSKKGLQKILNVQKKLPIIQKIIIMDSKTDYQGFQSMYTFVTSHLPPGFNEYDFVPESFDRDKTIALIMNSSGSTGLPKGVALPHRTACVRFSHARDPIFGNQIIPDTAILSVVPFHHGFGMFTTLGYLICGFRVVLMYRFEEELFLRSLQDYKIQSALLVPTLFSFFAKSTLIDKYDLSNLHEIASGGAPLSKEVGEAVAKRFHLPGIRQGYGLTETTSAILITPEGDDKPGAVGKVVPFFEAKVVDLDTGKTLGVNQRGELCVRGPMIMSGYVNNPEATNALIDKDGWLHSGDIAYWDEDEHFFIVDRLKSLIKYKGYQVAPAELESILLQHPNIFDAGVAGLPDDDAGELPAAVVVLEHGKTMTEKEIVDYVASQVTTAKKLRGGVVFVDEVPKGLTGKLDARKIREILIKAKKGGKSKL
Sequence of Nuclear receptor subfamily 1 group I member 3 (Homo sapiens) (Q14994 whole entry, looked up): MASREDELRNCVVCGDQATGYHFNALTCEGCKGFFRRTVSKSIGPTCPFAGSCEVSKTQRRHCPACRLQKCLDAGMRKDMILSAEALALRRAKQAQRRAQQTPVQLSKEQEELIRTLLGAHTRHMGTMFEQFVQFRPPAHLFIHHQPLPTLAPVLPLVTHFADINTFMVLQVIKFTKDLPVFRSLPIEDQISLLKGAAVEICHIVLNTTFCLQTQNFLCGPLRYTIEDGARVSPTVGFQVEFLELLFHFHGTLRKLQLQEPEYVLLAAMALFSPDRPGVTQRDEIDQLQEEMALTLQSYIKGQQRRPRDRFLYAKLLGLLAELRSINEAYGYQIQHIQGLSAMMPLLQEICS

Turning to `CCC(=O)OCCOc1ccccc1`, the compound was called inactive in [1], in experiment [2], in experiment [4], in [6], in experiment [7] and in experiment [9]. Further, the call in [10], in experiment [11], in [12] and in experiment [13] was inactive. For the same compound, the Potency result in experiment [3], in experiment [5] and in experiment [8] was “inactive” throughout.

Turning to `CC(=O)/C=C/C=C1/C2CCC(C2)C1(C)C` (stereo not drawn), the result in experiment [1], in [2], in [4], in [6], in experiment [7] and in [9] was inactive. The compound was called inactive in experiment [10], in experiment [11], in experiment [12] and in experiment [13]. The Potency result in [3] and in [5] was “inactive” in each case. The Potency in experiment [8] is 18.8 µM (active).

In the case of `C[C@@H]1NC(=O)[C@@H](N)CNC(=O)[C@H](C2CCNC(N)=N2)NC(=O)/C(=C/NC(N)=O)NC(=O)[C@H](CNC(=O)C[C@@H](N)CCCN)NC1=O` (stereo partly drawn), the activity change, negative = cytotoxicity in [1] is 5.1% [at 0.349 µM]; in experiment [12] it was 1.7% [at 0.582 µM]; in experiment [13], 4.49% [at 0.29 µM]. The activity, negative = inhibition in [2] was 21% [at 0.349 µM]; in [14], -10.7% [at 0.349 µM]. Also, the activation in [3] was 0.189% [at 0.756 µM]; in experiment [15] it was 4.38% [at 0.349 µM]; in [8] it was -10.7% [at 0.349 µM]; in experiment [11] it was -0.509% [at 0.291 µM]. For the same compound, the viability change, negative = cytotoxic in [4] was -0.374% [at 0.349 µM]; in [6] it was -0.0447% [at 0.349 µM]; in [7], 10.7% [at 0.349 µM]. Besides, the activity change, negative = inhibition in experiment [5] was -1.34% [at 0.435 µM]. In addition, the activation (H2AX phosphorylation) in [10] was -2.47% [at 0.582 µM].

Take `CCCCCCCCCCCCCCBr`: the compound was classed as inactive in [1], in [2], in experiment [4], in [6], in [16] and in [7]. The compound was called inactive in [10], in [11], in experiment [12] and in experiment [13]. Also, the Potency result in [3], in [5] and in [8] was “inactive” in each case.

The values are drawn from PubChem BioAssay (Tox21).
